In ChEMBL document CHEMBL4513146, “CO-ADD screening of Karazin Kharkiv National University (Ukraine) compounds”:
Measured potencies and affinities stand elsewhere.

Legend:
[1] = test system: Klebsiella pneumoniae; settings: Concentration 32 ug.mL-1;; ASSAY_TEST Inhibition of Bacterial Growth; detection method Absorption (OD600); MEDIA CAMHB; plate type 384well; NBS; CORNING #3640; time 18 hr
[2] = test system: Candida albicans; settings: Concentration 32 ug.mL-1; ASSAY_TEST Inhibition of Fungal Growth; detection method Absorption (OD530)
[3] = test system: Cryptococcus neoformans; settings: Concentration 32 ug.mL-1; ASSAY_TEST Inhibition of Fungal Growth; detection method Resazurin; Absorption (OD600-OD570); plate type 384well; NBS; CORNING #3640

| Structure (SMILES) | Inhibition [1] | Inhibition [2] | Inhibition [3] |
| --- | --- | --- | --- |
| Cc1cccc(Sc2nc3ccccc3n3c(=O)n(CC(=O)Nc4c(C)cc(C)cc4C)nc23)c1 | 10.9% | 0.56% | -23.88% |
| Cc1nnc2ccc(S(=O)(=O)N(Cc3ccccc3Cl)c3ccc(F)cc3)cn12 | 0.63% | 5.22% | -2.96% |
| CC(C)c1nnc2c(SCC(=O)Nc3cccc(Br)c3)nc3ccccc3n12 | 2.52% | 2.36% | -16.07% |
| Cc1ccc(NC(=O)CSc2nc3ccccc3n3c(C(C)C)nnc23)c(Cl)c1 | 0.92% | 27.99% | -3.15% |
| O=S(=O)(c1ccc2nncn2c1)N(Cc1cc(F)cc(F)c1)c1cccc(F)c1 | 11.98% | 2.7% | -8.32% |
| Cc1ccc(Oc2nccn3c(=O)n(CC(=O)Nc4ccc5c(c4)OCO5)nc23)cc1 | 3.22% | -1.46% | -8.87% |
| COc1ccc(CN(c2ccc(F)cc2)S(=O)(=O)c2cccn3c(C)nnc23)cc1 | 13.21% | 1.16% | -6.38% |
| CCOc1ccc(-n2ccn3c(SCC(=O)c4c(C)[nH]c5ccccc45)nnc3c2=O)cc1 | 3.78% | 2.22% | -13.8% |
| CCCCOc1ccc(-c2cc3c4nnc(SCC(=O)Nc5c(C)cccc5C)n4ccn3n2)cc1 | 2.94% | 28.25% | -13.35% |
| CCOC(=O)c1ccccc1NC(=O)Cn1nc2c(Oc3ccc(C)cc3)nccn2c1=O | -8.56% | 4.6% | -10.52% |
| Cc1cc(C)cc(N(Cc2cc(F)cc(F)c2)S(=O)(=O)c2cccn3c(C)nnc23)c1 | 11.7% | 0.35% | -11.73% |
| O=C(CSc1nnc2c(=O)n(-c3ccc(Br)cc3)ccn12)Nc1ccc(F)cc1 | 8.05% | 10.99% | -11.61% |
| O=c1n(Cc2c(F)cccc2Cl)nc2ccc(-c3ccccc3)nn12 | -0.01% | 8.72% | -10.32% |
| COc1cc(Cl)c(C)cc1NC(=O)Cn1nc2ccc(SC(C)(C)C)nn2c1=O | 11.93% | 3.05% | -11.08% |
| COC(=O)c1ccc(NC(=O)Cn2nc3ccc(S(=O)(=O)C4CCCCC4)nn3c2=O)cc1 | 9.79% | 17.49% | -8.73% |
| COc1ccc(N2CCN(C(=O)Cn3nc4ccc(-c5ccc(Cl)cc5)nn4c3=O)CC2)cc1 | -0.61% | 7.77% | -9.26% |
| CCc1nnc2c(SCC(=O)Nc3cc(Cl)ccc3OC)nc3ccccc3n12 | 11.61% | 1.63% | -7.04% |
| COc1ccc(NC(=O)Cn2nc3c(Sc4cccc(F)c4)nccn3c2=O)cc1Cl | 3.02% | 0.26% | -9.78% |
| COc1cccc(Oc2nccn3c(=O)n(CC(=O)NC4CCCCC4)nc23)c1 | 9.68% | -1.29% | -8.14% |
| COc1ccc(NC(=O)CSc2nnc3c(=O)n(-c4ccccc4)ccn23)cc1 | 0.2% | 2.88% | -4.81% |
| CCc1nnc2c(S(=O)(=O)N(Cc3ccc(C)cc3)c3ccc(C(C)C)cc3)cccn12 | 10.84% | 9.31% | -8.19% |

| Structure (SMILES) | Inhibition [1] | Inhibition [2] | Inhibition [3] |
| --- | --- | --- | --- |
| O=C(Cn1nc2c(Oc3ccccc3)nccn2c1=O)Nc1ccc2c(c1)OCO2 | 4.55% | 2.95% | -10% |
| CCOC(=O)c1ccc(NC(=O)Cn2nc3c4sc(N5CCCC5)nc4ncn3c2=O)cc1 | -7.55% | 32.94% | -7.69% |
| COc1ccc(N2CCN(C(=O)Cn3nc4c(Oc5cccc(C)c5C)nccn4c3=O)CC2)cc1 | 15.7% | -0.29% | -13.03% |
| CC(C)c1ccc(N(Cc2ccccc2)S(=O)(=O)c2cccn3cnnc23)cc1 | 5.94% | 6.69% | -11.77% |
| COC(=O)c1ccc(NC(=O)CSc2nc3ccccc3n3c(C(C)C)nnc23)cc1 | 12.96% | 4.43% | -21.14% |
| COc1ccc(NC(=O)Cn2nc3c4cc(-c5ccc(C)c(C)c5)nn4ccn3c2=O)cc1Cl | 8.4% | 6.09% | -7.3% |
| COc1ccc(-c2cc3c4nnc(CCC(=O)NCc5cccs5)n4ccn3n2)cc1 | 6.72% | -0.32% | -11.02% |
| Cc1ccccc1Nc1cc(C)n2c(=O)n(CCc3ccccc3)nc2n1 | 8.17% | 2.84% | -4.15% |
| CCOc1ccc(NC(=O)Cn2nc3ccc(-c4ccccc4)nn3c2=O)cc1 | 6.87% | 4.93% | -6.8% |
| CCc1nnc2c(SCC(=O)NCc3ccccc3Cl)nc3ccccc3n12 | 8.04% | 1.39% | -17.43% |
| COC(=O)c1ccccc1NC(=O)Cn1nc2c(Oc3ccc(C)cc3)nccn2c1=O | 2.12% | -2.14% | -10.13% |
| COc1cccc(Sc2nc3ccccc3n3c(=O)n(CC(=O)Nc4cccc(F)c4)nc23)c1 | 12.26% | -1.78% | -25.49% |
| Cn1c(=O)c2sccc2n2c(=O)n(Cc3cccc(Br)c3)nc12 | 5.37% | 10.92% | -9.95% |
| CC(C)CCn1c(=O)c2sccc2n2c(=O)n(Cc3c(F)cccc3Cl)nc12 | 12.18% | 9.98% | -27.55% |
| COc1ccc(C(C)NC(=O)CCc2nnc3ccc(-c4ccc(C)cc4)nn23)cc1OC (stereo not drawn) | 15.87% | 8.51% | -54.1% |
| O=c1c2nnc(SCc3ccccc3Cl)n2ccn1-c1ccc(F)cc1 | 8% | 2.71% | -9% |
| CCOC(=O)c1ccc(NC(=O)Cn2nc3ccc(C(=O)Nc4cccc(C)c4)cn3c2=O)cc1 | 6.83% | 1.34% | -36.79% |
| CSc1cccc(NC(=O)Cn2nc3c(SC4CCCCC4)nccn3c2=O)c1 | 1.73% | -2.6% | -1.74% |
| COc1ccc(NC(=O)Cn2nc3nc(N4CCOCC4)ccn3c2=O)cc1Cl | 17.46% | 1.98% | -8.34% |
| Cc1ccccc1Oc1nccn2c(=O)n(CC(=O)Nc3cc(F)ccc3F)nc12 | 13.37% | -0.39% | -8.18% |
| COc1ccc(NC(=O)Cn2nc3c(SCc4ccc(Cl)cc4)nccn3c2=O)cc1OC | 3.8% | 27.48% | -20.96% |

| Structure (SMILES) | Inhibition [1] | Inhibition [2] | Inhibition [3] |
| --- | --- | --- | --- |
| Cc1ccc(C)c(NC(=O)Cn2nc3n(C)c(=O)c4c(c(-c5ccccc5)cn4C)n3c2=O)c1 | -7.88% | 1.95% | -9.34% |
| COc1ccc(CNC(=O)Cn2nc3c(N4CC(C)CC(C)C4)nccn3c2=O)cc1 (stereo not drawn) | -3.24% | 4.41% | -8.27% |
| Cc1cccc(C)c1NC(=O)Cn1nc2c3c4c(sc3ncn2c1=O)CCCC4 | 12.26% | 11.56% | -19.68% |
| COc1cccc(CN(c2ccc(F)cc2)S(=O)(=O)c2ccc3nnc(C)n3c2)c1 | 7.98% | -0.17% | -13.2% |
| CCOc1ccc(NC(=O)Cn2nc3c4cc(-c5ccc(C)c(C)c5)nn4ccn3c2=O)cc1 | 8.27% | 0.04% | -13.03% |
| Cc1ccc(-c2ccc3nn(Cc4cccc(Br)c4)c(=O)n3n2)cc1C | 14.87% | 0.19% | -18.95% |
| COc1ccc(-c2cc3c4nnc(SCC(=O)NCc5ccccc5Cl)n4ccn3n2)cc1 | 6.77% | 1.79% | -22.52% |
| Cc1ccc(Sc2nccn3c(=O)n(CC(=O)Nc4ccc(Br)cc4)nc23)c(C)c1 | 5.96% | -1.11% | -6.8% |
| Cc1ccc(NC(=O)Cn2nc3c4cc(-c5ccc(C)c(C)c5)nn4ccn3c2=O)cc1C | 4.54% | 4.1% | -9.03% |
| CN(Cc1ccccc1)C(=O)CSc1nnc2c3cc(-c4ccccc4)nn3ccn12 | -0.25% | 2.03% | -6.97% |
| CCc1nnc2c(=O)n(CC(=O)Nc3ccc(NC(C)=O)cc3)c3ccccc3n12 | 5.97% | 5.77% | -14.46% |
| CCOc1ccc(-n2ccn3c(SCC(=O)c4cc(C)c(C)cc4C)nnc3c2=O)cc1 | 2.47% | 2.99% | -7.59% |
| CCCCc1ccc(NC(=O)Cn2nc3ccc(-c4ccc(C)c(C)c4)nn3c2=O)cc1 | 1.79% | 1.02% | -8.31% |
| Cc1ccc(NC(=O)Cn2nc3c(SC4CCCCC4)nccn3c2=O)c(Br)c1 | 3.74% | 0.73% | -7.42% |
| O=C(CSc1nnc2c(=O)n(-c3ccccc3)ccn12)Nc1ccc2c(c1)OCCO2 | 7.64% | 0.98% | -23.79% |
| O=S(=O)(c1cccn2cnnc12)N(Cc1cccc(Cl)c1)c1cc(F)cc(F)c1 | 8.32% | 1.62% | -7.91% |
| CCOc1ccc(NC(=O)Cn2nc3c(Oc4ccc(C)cc4)nccn3c2=O)cc1 | 5.41% | 0.26% | -8.36% |
| O=C(Cn1nc2c(SC3CCCCC3)nccn2c1=O)NCc1ccc(F)cc1 | 9.17% | 0.24% | -16.51% |
| CCOC(=O)c1ccccc1NC(=O)Cn1c(=O)c2nnc(C(C)C)n2c2ccccc21 | 12% | 1.04% | -21.33% |
